The list is not random: actives were taken first. Their share in the collection is about 10%.
Six1-Eya2 blk – inhibitors of human Six1/Eya2 interaction | Q15475+O00167 | AlphaScreen GST-Six1/His-Eya2 binding, biochemical; stronger effect = lower value | activity change, % (concentration not given with the values) | 360,000 tested, 0.56% active | AID 651725; in the data active = activity change below about -65%; inconclusive = mostly about -30% to -63%; note: % is set by controls: 0 for no effect and ±100 for the full control effect
Target sequence (O00167 whole entry, looked up): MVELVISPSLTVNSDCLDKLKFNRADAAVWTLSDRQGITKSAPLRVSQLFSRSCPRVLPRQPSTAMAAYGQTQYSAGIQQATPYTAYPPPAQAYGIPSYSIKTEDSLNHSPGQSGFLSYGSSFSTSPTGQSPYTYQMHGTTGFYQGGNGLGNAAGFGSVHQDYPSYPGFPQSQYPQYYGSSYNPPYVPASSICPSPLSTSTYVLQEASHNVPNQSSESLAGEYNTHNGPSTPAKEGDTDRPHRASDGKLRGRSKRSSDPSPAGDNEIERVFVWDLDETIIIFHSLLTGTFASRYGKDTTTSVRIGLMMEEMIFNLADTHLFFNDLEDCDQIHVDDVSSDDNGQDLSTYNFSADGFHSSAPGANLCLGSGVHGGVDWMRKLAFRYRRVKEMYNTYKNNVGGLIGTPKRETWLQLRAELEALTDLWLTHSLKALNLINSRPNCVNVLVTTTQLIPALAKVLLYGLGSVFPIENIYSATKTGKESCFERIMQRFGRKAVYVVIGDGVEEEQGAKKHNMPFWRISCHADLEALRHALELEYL
Target sequence (Q15475 whole entry, looked up): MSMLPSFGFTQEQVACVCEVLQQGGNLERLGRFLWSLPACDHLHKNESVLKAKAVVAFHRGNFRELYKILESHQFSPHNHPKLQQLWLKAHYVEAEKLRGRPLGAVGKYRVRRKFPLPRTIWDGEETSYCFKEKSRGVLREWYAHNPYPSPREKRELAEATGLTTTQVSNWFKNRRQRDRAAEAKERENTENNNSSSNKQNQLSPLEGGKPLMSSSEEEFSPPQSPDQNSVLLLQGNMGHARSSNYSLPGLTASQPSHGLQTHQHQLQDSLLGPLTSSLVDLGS
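AlphaScreen with GST-Six1 and His-Eya2 (5X mix: 250 nM and 500 nM), glutathione donor and nickel acceptor beads; buffer 50 mM Tris pH 8.0, 300 mM NaCl, 1 mM TCEP; 1 h at 37 C in the dark.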
BAZ2B block – blocks human BAZ2B. 360,000 tested, 4.4% active. Potency, µM (series often up to 114 µM), for inactives: at the highest dose activity change, negative = inhibition, hits mostly inhibitors. AlphaScreen BAZ2B-H3K14Ac peptide displacement; note: potency is the fitted concentration of half-maximal effect; % is set by controls: 0 for no effect and ±100 for the full control effect; nearly all actives have a fitted effect of over 60% in size
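In this displacement format the biotinylated H3(5-23) peptide acetylated at Lys14 serves as ligand at 50 nM, with BAZ2B at 50 nM in PBS pH 7.4 containing 0.01% Tween-20. Donor and acceptor beads are 10 ug/mL final.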
JMJD2A Tudor inh – blocks the human JMJD2A Tudor domain | O75164 | AlphaScreen JMJD2A-Tudor / H3K4me3 peptide binding | Potency, µM (top dose mostly 114 µM), for inactives: at the highest dose activity change, negative = inhibition, actives largely listed as inhibitors | 390,000 tested, 4.4% active | AID 504339; note: potency is the fitted concentration of half-maximal effect; % is set by controls: 0 for no effect and ±100 for the full control effect; nearly all actives have a fitted effect of over 50% in size
HP1b binding inh – inhibitors of HP1-beta chromodomain binding to methylated histone tails. 390,000 tested, 0.56% active. Potency, µM (highest dose often 114 µM), without a hit: top-dose activity change, negative = inhibition, usual class: inhibitors. AlphaScreen HP1-beta / biotin-H3K9me3 peptide binding. AID 540317; note: potency is the fitted concentration of half-maximal effect; nearly all actives have a fitted effect of over 70% in size
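AlphaScreen: HP1-beta (50 nM) preformed 30 min with biotin-H3(1-18)K9me3 peptide (50 nM) in PBS pH 7.4, 0.01% Tween-20. Compound added for 30 min at RT, then streptavidin donor/nickel chelate acceptor beads (10 ug/mL) for 30 min.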
CtBP-E1A blk – CtBP/E1A binding inhibition. activity change, % (no concentration beside the values). 340,000 tested, 0.49% active. AlphaScreen GST-E1A/His-CtBP binding, 1536-well; stronger effect = lower value; in the data active = activity change below about -65%; inconclusive = mostly about -30% to -63%; note: % is set by controls: 0 for no effect and ±100 for the full control effect
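Protein mix (5X: 125 nM each GST-E1A, His-CtBP) was incubated with pinned compound 2 h at 37 deg C in dark, in 50 mM Tris pH 8.0 buffer with 300 mM NaCl. Glutathione donor and nickel acceptor beads followed; AlphaScreen signal read after 1 h.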
G9a block – blocks human histone lysine methyltransferase G9a. AID 504332. 350,000 tested, 8.8% active. G9a H3K9 monomethylation, AlphaScreen, 2 h. Potency, µM (series often up to 102 µM), for the others: at the top dose activity, negative = inhibition, usual class: inhibitors. Q96KQ7; note: potency is the fitted concentration of half-maximal effect; % is set by controls: 0 for no effect and ±100 for the full control effect; nearly all actives have a fitted effect of over 75% in size
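Enzyme 20 nM + cpd, 15 min RT; add b-H3K9 pep 500 nM / SAM 20 uM; 2 h RT; anti-H3K9me1 Ab 0.5 ug/mL + SA donor / anti-rabbit acceptor beads 20 ug/mL each, 10 min; AlphaScreen read.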
Numbers without * were called inactive; ? = inconclusive; · = not tested or not shown; [ ] = another dose, or the depositor's remark. Unless noted, calls come from the whole dose curve; as a rule, active = well fitted inhibition curve with a large enough effect; inconclusive = small, poorly fitted or top-dose-only effect; inactive = no such curve, though single readings can be large or run the other way.

SMILES | Six1-Eya2 blk | BAZ2B block | JMJD2A Tudor inh | HP1b binding inh | CtBP-E1A blk | G9a block
C#CCOCCOCCOCCNc1nc(N2CCN(C(=O)CCCCCCCCCCNC(=O)[C@@H](CCC(=O)O)n3cc(CCCCCN)nn3)CC2)nc(N2CCN(C(=O)CCCCCCCCCCNC(=O)[C@@H](CCC(=O)O)n3cc(CCCCCN)nn3)CC2)n1 | -2 | ? | -31% | 36% | 1 | 0%[2.33 µM]
Cc1ccc(CNC(=O)CSc2nc3ccccc3[nH]2)cc1 | -8 | -20% | -12% | 54% | · | 25µM*
Cc1ccc(S(=O)(=O)Nc2ccc(N3CCCCC3)cc2)cc1 | -15 | 35µM* | ? | ? | ? | 22µM*
CN(CCc1ccccc1)C(=O)c1ccc(NC(=O)Cc2ccc([N+](=O)[O-])cc2)cc1 | -9 | · | ? | 22% | -2 | ·
O=C(CSc1ccc2ccccc2c1)NC1CCCc2ccccc21 (centres undefined) | 4 | 10% | -8% | 14% | 2 | 20%[59 µM]
Cc1cc(C)c2c(CN3CC(C)OC(C)C3)cc(=O)oc2c1C (centres undefined) | 18 | 0% | -23% | 69% | 1 | 25%
C/C(=N\NC(=O)c1ccn(C)n1)c1cccc(NC(=O)c2ccncc2)c1 | -2 | -5% | 10µM* | -5% | 0 | 18%
CN(C)C(CNC(=O)CCNC(=O)c1ccc(Cl)cc1)c1ccco1 (centres undefined) | 4 | -4% | -9% | 17% | 11 | 12%[59 µM]
COC(=O)C1CCN(C(=O)c2ccc(OC3CCN(Cc4ccccn4)CC3)cc2)CC1 | 8 | -1% | ? | 30% | -6 | -38%
COc1ccccc1C1(CC(=O)Nc2nccs2)CCOC(C(C)C)C1 (centres undefined) | -6 | -9% | -22% | 1% | 1 | 3%
COC(=O)c1ccc(CSc2nc3ccccc3c(=O)n2-c2ccccc2)o1 | -3 | -25% | -21% | 26% | 0 | 16µM*
O=C(CCN1C(=O)/C(=C\c2cccc(Br)c2)SC1=S)NCCCN1CCOCC1 | 0 | ? | ? | -25% | -18 | 45µM*
CC(=O)NCCNc1ncncc1-c1ccc(N(C)C)cc1 | · | · | · | · | · | 9%[0.501 µM]
Oc1ccc(/C(Cc2ccccn2)=N\Nc2ccccc2)c(O)c1 | -13 | 32µM* | ? | -28% | -14 | 4µM*
COCCNC(=O)c1nc2c(nnn2Cc2cc(C)ccc2C)c(=O)[nH]1 | -1 | -18% | ? | 10% | 6 | 11µM*
Cc1cccc(N2C(=O)CC(N3CCN(c4ccc(Cl)cc4)CC3)C2=O)c1 (centres undefined) | -3 | -6% | -21% | 39% | 2 | 3%
O=C(O)CC(NCc1ccco1)C(=O)OCCc1ccccc1 (centres undefined) | 7 | -5% | 6.3µM* | -19% | -3 | 32µM*
COC(=O)/C(=N/Nc1ccccc1)N1CCCc2ccccc21 | -15 | -37% | ? | 1% | ? | 45µM*
CCn1c(-c2ccccc2O)n[nH]c1=S | -2 | -32% | 4µM* | 29% | -10 | 14µM*
CN(Cc1cccs1)C(=O)c1ccc(Cl)c(S(=O)(=O)N2CCCCCC2)c1 | -1 | · | 0% | 23%[57 µM] | 3 | ·
O=C(O)c1ccc(/C=N/n2c(C3CCCCC3)n[nH]c2=S)cc1 | 7 | -14% | 3.5µM* | 20% | 8 | 10µM*
Cc1cc2c(s1)c1cnn(Cc3c(F)ccc(C)c3F)c(=O)c1n2C | · | · | -33% | · | · | ·
OC[C@@H]1CN(Cc2ccc(-c3ccccc3)cc2)C[C@H](n2cnc3c(NC4CC4)ncnc32)O1 | -7 | · | · | · | -1 | ·
Cc1cc(C(=O)NCC2COc3ccccc3O2)c2ccccc2n1 (centres undefined) | -2 | -17% | -3% | 36% | -1 | 45µM*
CC(/C=C1\SC(=S)N(NC(=O)c2ccncc2)C1=O)=C\c1ccccc1 | -28 | ? | ? | -14% | -26 | ?
SMILES | Six1-Eya2 blk | BAZ2B block | JMJD2A Tudor inh | HP1b binding inh | CtBP-E1A blk | G9a block
Cc1ccc(C)c(N2CCN(C(=O)c3cc4cc5ccc(C)cc5nc4s3)CC2)c1 | · | 8% | -12% | 7% | · | -2%[59 µM]
COc1ccc(OC)c(NC(=O)CSC2=Nc3ccccc3C3=NC(CCC(=O)NCCc4ccccc4)C(=O)N23)c1 (centres undefined) | · | -23% | -17% | 24% | · | 3%[59 µM]
C=CCc1cc(OC)ccc1OCCN(C)Cc1ccccc1 | -24 | 50µM* | 25µM* | ? | -10 | 13µM*
CCc1nn(C)c(-c2n[nH]c(=S)n2N)c1Cl | 6 | ? | 35µM* | 15% | -2 | ?
COc1ccc(NC(=O)CN(C)C(=O)c2ccc(N3CCCCCC3)c([N+](=O)[O-])c2)cc1 | -14 | -9% | ? | -24% | -8 | 50µM*
CC(=O)c1ccc2noc(-c3cccc(C)c3)c2c1 | 8 | -1% | 1% | 32% | 2 | 18µM*
COc1ccc(CS(=O)(=O)/C(Cl)=C(/Cl)C(=O)Nc2ccc(OC)nc2)cc1 | -14 | -7% | -21% | 27% | -17 | 45µM*
Cc1ccc(C2CC(=O)N3CN(c4ccc(Br)cc4)CSC3=C2C#N)o1 (centres undefined) | 6 | 56µM* | 22µM* | -6% | 9 | ?
CC#Cc1cc2c(cc1O)CCC1C2CCC2(C)C(O)CCC12 (centres undefined) | -9 | · | 79µM* | ? | 3 | ·
Clc1ccc(C(c2nnnn2C2CCCC2)N2CCN(Cc3ccncc3)CC2)cc1 (centres undefined) | 6 | ? | 16%[11.4 µM] | 44% | -11 | 3%[59 µM]
O=C(CSc1nc2ccc(Cl)cc2[nH]1)NCCc1ccccc1 | 4 | 1% | -3% | 16% | -14 | 79µM*
COc1ccccc1C1C=C(c2ccc(Cl)cc2)Nc2nc(N3C(=O)CCC3=O)nn21 (centres undefined) | -20 | · | 45µM* | 17% | -12 | ?
Cc1ccc(N=C/C(C(=O)C(F)(F)F)=C(\O)c2ccco2)cc1Cl | -9 | 0% | ? | 29% | -23 | 45µM*
CCCN1CCC(=NNc2ccc(C(=O)O)cc2)CC1 | 5 | ? | -24% | 23% | -3 | 7.9µM*
COc1ccc(/C=C2/C(=O)OCc3cc(OC)c(OC)cc32)cc1 | 3 | ? | ? | -15% | 16 | -45%[59 µM]
CCCCn1c(SCC(=O)N2CCC(C)CC2)nc2ccsc2c1=O | 0 | 0% | -1% | 39% | -7 | 1%
CCOC(=O)CNC(=O)CSc1nc2nc(C)c(Br)cc2[nH]1 | 12 | 3% | -2% | 44% | 25 | 35µM*
Cc1noc(C)c1CSCC(=O)Nc1nc2ccc(F)cc2s1 | -3 | -31% | -16% | 29% | -22 | ?
Cc1ccc(NS(=O)(=O)c2cccc(Cl)c2)cc1C | · | · | 9% | · | · | ·
CN(CC(=O)Nc1ccc(Cl)c(C(F)(F)F)c1)C(=O)Cn1cc([N+](=O)[O-])ccc1=O | -11 | -10% | -22% | 15% | -7 | 6.3µM*
